Data from PubChem BioAssay (EPA / NIEHS).
Results filed as inconclusive are left out. The source holds several records for some structures; these can differ, active in one and inactive in another. Activity calls are given as the source filed them. Rule for the calls: active = hit-call score of the fitted dose curve at least 0.9, where 1 is the maximum; inconclusive = response in the unintended direction; inactive = score below 0.9.

read-out: HMG-CoA synthase (HMGCS2), HMGCS2 (gene 3158); experiment: CLD_HMGCS2_48hr: CellzDirect (CLD) Gene Expression Assay for HMG-CoA synthase (HMGCS2) at 48 hours (AID 2283711)
Experimental: CLD_48hr is a cell-based, multiplexed-readout assay that uses hepatocyte, a human liver primary cell, with measurements taken at 48 hours after chemical dosing in a 96-well plate.CLD_HMGCS2_48hr is one of 16 assay component(s) measured or calculated from the CLD_48hr assay. It is designed to make measurements of mRNA induction, a form of inducible reporter, as detected with chemiluminescence signals by Quantitative Nuclease Protection Assay (qNPA) technology.Data from the assay component CLD_HMGCS2_48hr was analyzed at the endpoint, CLD_HMGCS2_48hr, in the positive analysis fitting direction relative to DMSO as the negative control and baseline of activity. Using a type of inducible reporter, gain-of-signal activity can be used to understand changes in the reporter gene as they relate to the gene HMGCS2. Furthermore, this assay endpoint can be referred to as a primary readout. To generalize the intended target to other relatable targets, this assay endpoint is annotated to the lyase intended target family, where subfamily is HMG-CoA synthase.
Human hepatocyte cultures were treated daily for two consecutive days with fresh dosing solutions containing appropriate concentrations of the 320 ToxCast chemicals (chemical identities were blinded to CellzDirect and other ToxCast collaborators), vehicle control (0.2% DMSO), and positive control inducers as summarized in Table 1. Due to the large number of treatment groups and chemicals examined, the ToxCast chemicals were divided into two groups (spanning two independent cultures of hepatocytes from separate donor preparations (Hu778: ToxCast plates 1 and 2; Hu776: ToxCast plates 3 and 4). Each preparation of human hepatocyte cultures was treated with respective vehicle control, medium only control, set of six positive controls/reference chemicals for the five hepatic receptor pathways, and a subset of eight of the ToxCast chemicals (indoxacarb, pyrithiobac-sodium, norflurazon, cyhalofop-butyl, methomyl, thiram, acetochlor, and propiconazole). These replicate data, coupled with internal replicates designed within the blinded ToxCast chemical library, provided additional data to evaluate interindividual differences between hepatocyte preparations and their potential impact on chemical profiles.Cell morphology and integrity were evaluated using phase-contrast microscopy as an indicator of hepatocyte cell health (Tyson & Green, 1987). Cultures for each treatment group (i.e., media, vehicle [0.2% DMSO], positive control inducers [multiple concentrations], and the ToxCast chemicals [multiple concentrations]) were observed and cell morphology was assessed relative to vehicle control cultures at each harvest time point (0, 6, 24, or 48 h). […] Images were evaluated at the conclusion of the study to assess changes in cell integrity and account for the effects of chemical exposure on uncharacteristic changes in concentration-dependent gene expression profiles. The results from these determinations of apparent cytotoxicity were annotated (yes/no) alongside the corresponding qNPA data for reference.At the conclusion of each treatment period, hepatocyte cultures (96-well) were washed with 1 volume of HBSS, lysed by addition of 25 ul ArrayPlate lysis buffer (HTG, Tucson, AZ), and 70 ul/well of Denaturation Oil, denatured by incubation at 95C for 10 min, and frozen at approximately -70C until analysis by nuclease protection assay (qNPA) (Roberts et al., 2007). For qNPA analysis, cell lysates were thawed at 50C for approximately 30 min, qNPA probes were added, and samples were incubated at 95C for 10 min to begin the detection process by denaturing the target RNA, dissociating the duplexes and secondary structure hybridization. At the conclusion of the hybridization period, S1 nuclease reagent was added to each sample to digest all nonprotected nucleotides at 50C for 60-90 min. […]

| Compound | outcome | AC50 |
| --- | --- | --- |
| CCCCOC(=O)c1ccccc1C(=O)OCCCC | inactive |  |
| COP(N)(=O)SC (centres undefined) | inactive |  |
| CS/C(C)=N/OC(=O)N(C)SN(C)C(=O)O/N=C(\C)SC | inactive |  |
| CC(Oc1ccc(Cl)cc1Cl)C(=O)O (centres undefined) | inactive |  |
| C#CCOS(=O)OC1CCCCC1Oc1ccc(C(C)(C)C)cc1 (centres undefined) | inactive |  |
| O=C(O)c1nc(Cl)ccc1Cl | inactive |  |
| COc1nc(C)nc(NC(=O)NS(=O)(=O)c2ccccc2CCC(F)(F)F)n1 | inactive |  |
| COC(=O)c1ccccc1C(=O)OC | inactive |  |
| CCON=C(CC)C1=C(O)CC(c2c(C)cc(C)cc2C)CC1=O (centres undefined) | inactive |  |
| CC1COC(Cn2cncn2)(c2ccc(Oc3ccc(Cl)cc3)cc2Cl)O1 (centres undefined) | inactive |  |
| C=CCC1=C(C)C(OC(=O)C2C(C=C(C)C)C2(C)C)CC1=O (centres undefined) | inactive |  |
| O=C(O)COc1nc(Cl)c(Cl)cc1Cl | inactive |  |
| COC(=O)N(OC)c1ccccc1COc1ccn(-c2ccc(Cl)cc2)n1 | inactive |  |
| N#CC(CCc1ccc(Cl)cc1)(Cn1cncn1)c1ccccc1 (centres undefined) | inactive |  |
| COC(=O)C(C)Oc1ccc(Oc2ccc(Cl)cc2Cl)cc1 (centres undefined) | inactive | 35.6 µM (active) |
| CCOP(=S)(OCC)SCn1c(=O)oc2cc(Cl)ccc21 | inactive |  |
| CC(C)(C)c1ccc(CSc2cnn(C(C)(C)C)c(=O)c2Cl)cc1 | inactive |  |
| Cc1cc(Cl)ccc1OCC(=O)O | inactive |  |
